Experimental data reported in PubChem BioAssay (Tox21).
Records with an inconclusive call do not appear. Calls of active or inactive are those of the source. Unless noted, calls come from the whole dose curve; as a rule, active = well fitted curve in the direction sought with a large enough effect in the repeat runs; inconclusive = weak or mixed curves; inactive = no such curve, though single readings can be large; an effect the other way counts as inactive or inconclusive.

Tests used:
[1] = qHTS assay for small molecule agonists of the p53 signaling pathway (AID 651631; calls by dose curve; note: nearly all actives have a fitted effect of over 15% in size)
Summary of the method: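 We treat p53RE-bla HCT-116 cells with compounds for 16 h at 37 °C, add LiveBLAzer B/G FRET substrate for 2 h at room temperature, and measure fluorescence intensity.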

[2] = qHTS assay for small molecules that induce genotoxicity in human embryonic kidney cells expressing luciferase-tagged ATAD5 (AID 651632); note: nearly all actives have a fitted effect of over 15% in size
Summary of the method: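 Test compounds were delivered by pin tool onto HEK293T reporter cells (2,000/well) expressing ATAD5 fused to luciferase. After 16 hr at 37C, 5% CO2, Amplite was added for 30 min at room temperature and luminescence was measured.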

[3] = qHTS assay for small molecule agonists of the p53 signaling pathway - cell viability (AID 651633; calls by dose curve;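 note: p53RE-bla HCT reporter cells with a stable beta-lactamase p53 reporter; series mostly up to about 83 µM; nearly all actives have a fitted effect of over 30% in size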)
Summary of the method: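 p53RE-bla cells, seeded at 4,000 per well and rested 5 h at 37 C/5% CO2, received compounds in DMSO for 16 h at 37 C. CellTiter-Glo was then added, and luminescence was read after 30 min at room temperature to gauge cytotoxicity.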

[4] = qHTS assay for small molecules that induce genotoxicity in human embryonic kidney cells expressing luciferase-tagged ATAD5 - cell viability (AID 651634; calls by dose curve; note: nearly all actives have a fitted effect of over 25% in size)
Summary of the method: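 Quantitative high-throughput format. HEK293T cells expressing ATAD5 fused to luciferase were plated at 2,000 cells/well and treated 15.5 hr with compound versus DMSO. Viability was determined by fluorescent live-cell protease substrate, 30 min at 37C.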

[5] = qHTS assay for small molecule disruptors of the mitochondrial membrane potential - cell viability (AID 720634; calls by dose curve;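 note: human HepG2 liver cancer cells; series mostly up to about 83 µM; nearly all actives have a fitted effect of over 20% in size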)
Summary of the method: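 Same-well counter-screen: following the MMP dye addition, CellTiter-Glo was added to 1 hr compound-treated HepG2 cells and luminescence read after 30 min at room temperature.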

[6] = qHTS assay to test for compound auto fluorescence at 590 nm (red) in HepG2 cells (AID 720674)
Summary of the method: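 Rose Bengal sodium served as the red fluorophore standard. HepG2 monolayers (overnight attachment, MEM with 10% FBS) were exposed to test compounds for 1 hr at 37 C and read at Ex 540/Em 590 nm.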

[7] = qHTS assay to test for compound auto fluorescence at 535 nm (green) in HepG2 cells (AID 720675)
[8] = qHTS assay to test for compound auto fluorescence at 460 nm (blue) in HEK293 cells (AID 720678)
Summary of the method: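 After cell attachment (4-5 hr, 37C), compounds were pinned onto HEK293 monolayers in 10% dialyzed FBS medium. The blue channel (405/460 nm) was read following overnight culture. Equivalency was calculated against triamterene.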

[9] = qHTS assay to test for compound auto fluorescence at 590 nm (red) in HEK293 cells (AID 720679)
Summary of the method: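 Plates of HEK293 cells (10% dialyzed FBS) are treated with 23 nL compound or DMSO vehicle after a 4-5 hr attachment period, incubated overnight at 37C, and read for red fluorescence at 540/590nm.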

[10] = qHTS assay to test for compound auto fluorescence at 535 nm (green) in HEK293 cells (AID 720680)
[11] = qHTS assay to test for compound auto fluorescence at 460 nm (blue) in HEK293 cell free culture (AID 720681)
Summary of the method: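 Test compounds were pinned into cell-free culture medium (DMEM with 10% FBS) and fluorescence was read directly at Ex/Em 405/460 nm. Signals were expressed as fluorescence equivalents of triamterene, with DMSO vehicle as control.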

[12] = qHTS assay to test for compound auto fluorescence at 535 nm (green) in HEK293 cell free culture (AID 720682)
Summary of the method: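 Green-channel intensity (Ex/Em 485/535 nm) was recorded from compound-treated wells containing only DMEM with 10% FBS. Fluorescein provided the equivalency standard.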

[13] = qHTS assay to test for compound auto fluorescence at 590 nm (red) in HEK293 cell free culture (AID 720683)
Summary of the method: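 Tox21 10K library compounds were pinned into cell-free DMEM with 10% FBS and fluorescence was read at excitation 540 nm. Activity is expressed as Rose Bengal sodium equivalency.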

[14] = qHTS assay to test for compound auto fluorescence at 590 nm (red) in HepG2 cell free culture (AID 720684)
Summary of the method: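 Ex 540 / Em 590 nm read of compound in cell-free MEM (10% FBS). Rose Bengal sodium reference.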

[15] = qHTS assay to test for compound auto fluorescence at 460 nm (blue) in HepG2 cell free culture (AID 720685)
Summary of the method: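 Cell-free plates of MEM plus 10% FBS received 23 nL compound or DMSO vehicle; blue-channel (405/460 nm) intensity scored against triamterene as reference fluorophore.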

[16] = qHTS assay to test for compound auto fluorescence at 535 nm (green) in HepG2 cell free culture (AID 720686)
[17] = qHTS assay to test for compound auto fluorescence at 460 nm (blue) in HepG2 cells (AID 720687)
Summary of the method: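 Cells (2,000/well in MEM with 10% FBS) attached overnight at 37 C, then were exposed to compound or DMSO for 1 hr at 37 C, 5% CO2. Fluorescence read at Ex/Em 405/460 nm, expressed as triamterene-equivalent signal.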

[18] = molecular target: Glucocorticoid receptor (Homo sapiens) (UniProt P04150); experiment: qHTS assay to identify small molecule agonists of the glucocorticoid receptor (GR) signaling pathway (AID 720691; active = well fitted activation curve with a large enough effect in the signal ratio in the repeat runs, not every such curve was filed as active; the % refers to the signal ratio)
Sequence of Glucocorticoid receptor (Homo sapiens) (P04150 whole entry, looked up): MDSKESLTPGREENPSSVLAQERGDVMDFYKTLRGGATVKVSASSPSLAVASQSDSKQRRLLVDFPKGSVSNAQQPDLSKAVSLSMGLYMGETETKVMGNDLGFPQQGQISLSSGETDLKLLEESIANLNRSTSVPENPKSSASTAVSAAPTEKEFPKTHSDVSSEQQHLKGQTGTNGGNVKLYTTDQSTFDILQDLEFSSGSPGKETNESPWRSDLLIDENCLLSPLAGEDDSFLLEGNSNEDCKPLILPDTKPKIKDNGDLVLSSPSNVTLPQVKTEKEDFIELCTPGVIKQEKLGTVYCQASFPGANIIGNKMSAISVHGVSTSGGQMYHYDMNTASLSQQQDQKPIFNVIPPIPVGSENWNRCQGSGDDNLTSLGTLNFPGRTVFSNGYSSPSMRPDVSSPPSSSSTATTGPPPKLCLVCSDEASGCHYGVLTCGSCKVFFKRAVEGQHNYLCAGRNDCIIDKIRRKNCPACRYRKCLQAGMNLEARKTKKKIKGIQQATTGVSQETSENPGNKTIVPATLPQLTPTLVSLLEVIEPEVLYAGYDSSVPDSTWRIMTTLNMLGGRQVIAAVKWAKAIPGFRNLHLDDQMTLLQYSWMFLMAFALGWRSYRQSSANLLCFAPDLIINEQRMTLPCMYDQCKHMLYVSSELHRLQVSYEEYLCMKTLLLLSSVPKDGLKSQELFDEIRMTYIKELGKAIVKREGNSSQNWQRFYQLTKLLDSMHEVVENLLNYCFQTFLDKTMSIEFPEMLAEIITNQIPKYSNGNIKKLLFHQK
Summary of the method: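 A HeLa cervical cancer line expressing GR and a glucocorticoid response element-driven beta-lactamase gene is treated with compounds for 18 h; LiveBLAzer B/G FRET substrate is then applied and fluorescence read.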

[19] = molecular target: Glucocorticoid receptor (Homo sapiens) (UniProt P04150); experiment: qHTS assay to identify small molecule antagonists of the glucocorticoid receptor (GR) signaling pathway (AID 720692; active = well fitted inhibition curve with a large enough effect in the signal ratio in the repeat runs, not every such curve was filed as active; the % refers to the signal ratio)
Summary of the method: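 GRE-bla HeLa line, dex-stimulated (5 nM final). Compound exposure 18 h, 37 C. Beta-lactamase FRET read after 2 h RT substrate.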

[20] = qHTS assay for small molecule disruptors of the mitochondrial membrane potential (AID 720635)
Summary of the method: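 HepG2 cells (2,000/well) attached overnight at 37C, then took compound for 1 hr at 37C, 5% CO2. Mito-MPS dye was added for 30 min; fluorescence was read at 490/535 nm (monomers) and 540/590 nm (aggregates).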

Measured: Potency

O=C(CCCN1CCC(O)(c2cccc(C(F)(F)F)c2)CC1)c1ccc(F)cc1
not listed: [20]
inactive: all other assays above

CCN1CCC[C@H]1CNC(=O)c1c(O)c(Cl)cc(Cl)c1OC
not listed: [3] | [11] | [18] | [19] | [20]
inactive: all other assays above

CN(C)CCCNCCCN(C)C
not listed: [4] | [5] | [6] | [11] | [20]
inactive: all other assays above

CCn1ccnc1CC1COc2ccccc2O1 (configuration not stated)
not listed: [1] | [15] | [19]
inactive: all other assays above

CCOC(=O)CCC(C)=O
not listed: [3] | [6] | [20]
inactive: all other assays above

C[C@](N)(Cc1ccc(O)cc1)C(=O)O
not listed: [3] | [11] | [15] | [19]
inactive: all other assays above

Cc1c(O)cccc1O
not listed: [1] | [18] | [19]
inactive: all other assays above

CCC(C)C1CCCCC1=O (configuration not stated)
not listed: [1] | [18] | [19]
inactive: all other assays above

N=C(N)c1ccccc1
not listed: [4] | [15] | [17] | [18] | [19] | [20]
inactive: all other assays above

CC(C)NCC(O)c1ccc(NS(C)(=O)=O)cc1 (configuration not stated)
not listed: [1] | [15]
inactive: all other assays above

CCN1CCC[C@H]1CNC(=O)c1cc(S(N)(=O)=O)ccc1OC
not listed: [3] | [19]
inactive: all other assays above

Cc1cc(O)cc2c1O[C@](C)(CCC[C@H](C)CCC[C@H](C)CCCC(C)C)CC2
not listed: [1] | [19]
inactive: all other assays above

O=c1[nH]c(=O)n([C@H]2C[C@H](O)[C@@H](CO)O2)cc1I
not listed: [2] | [3] | [4] | [18] | [19]
inactive: all other assays above

CCCCCOC(=O)CCCCC
not listed: [4] | [15] | [19] | [20]
inactive: all other assays above
